From ChEMBL document CHEMBL1961873, “Compounds: GSK PKIS; Assays: Nanosyn kinase panel” (2012)

What was measured:
[1] = molecular target: RAC-alpha serine/threonine-protein kinase (Homo sapiens) (UniProt P31749); conditions: at 0.1 µM
[2] = molecular target: RAC-alpha serine/threonine-protein kinase (Homo sapiens) (UniProt P31749); conditions: at 1 µM
[3] = molecular target: RAC-beta serine/threonine-protein kinase (Homo sapiens) (UniProt P31751); conditions: at 0.1 µM
[4] = molecular target: RAC-beta serine/threonine-protein kinase (Homo sapiens) (UniProt P31751); conditions: at 1 µM
[5] = molecular target: RAC-gamma serine/threonine-protein kinase (Homo sapiens) (UniProt Q9Y243); conditions: at 0.1 µM
[6] = molecular target: RAC-gamma serine/threonine-protein kinase (Homo sapiens) (UniProt Q9Y243); conditions: at 1 µM
[7] = molecular target: G protein-coupled receptor kinase 6 (Homo sapiens) (UniProt P43250); conditions: at 0.1 µM
[8] = molecular target: G protein-coupled receptor kinase 6 (Homo sapiens) (UniProt P43250); conditions: at 1 µM
[9] = molecular target: T1, Rhodopsin kinase GRK7 (Homo sapiens) (UniProt Q8WTQ7); conditions: at 0.1 µM
T1 sequence (whole entry): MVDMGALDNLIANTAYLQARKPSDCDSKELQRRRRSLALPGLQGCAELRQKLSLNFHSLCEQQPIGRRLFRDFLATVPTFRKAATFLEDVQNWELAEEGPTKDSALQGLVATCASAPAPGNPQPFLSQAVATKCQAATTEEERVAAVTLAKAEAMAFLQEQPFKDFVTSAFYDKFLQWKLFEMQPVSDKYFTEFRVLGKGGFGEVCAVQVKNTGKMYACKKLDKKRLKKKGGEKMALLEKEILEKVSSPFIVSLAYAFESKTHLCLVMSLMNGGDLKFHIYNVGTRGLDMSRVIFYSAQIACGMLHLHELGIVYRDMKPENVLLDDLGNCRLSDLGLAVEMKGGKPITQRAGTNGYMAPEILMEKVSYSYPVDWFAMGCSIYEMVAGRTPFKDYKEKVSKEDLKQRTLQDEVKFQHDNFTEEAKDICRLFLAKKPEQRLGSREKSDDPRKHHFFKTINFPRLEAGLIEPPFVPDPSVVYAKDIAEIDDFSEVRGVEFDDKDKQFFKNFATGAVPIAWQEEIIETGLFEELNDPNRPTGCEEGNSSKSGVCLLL

[10] = molecular target: T1, Rhodopsin kinase GRK7 (Homo sapiens); conditions: at 1 µM
[11] = molecular target: Serine/threonine-protein kinase MRCK alpha (Homo sapiens) (UniProt Q5VT25); conditions: at 0.1 µM
[12] = molecular target: Serine/threonine-protein kinase MRCK alpha (Homo sapiens) (UniProt Q5VT25); conditions: at 1 µM
[13] = molecular target: Serine/threonine-protein kinase MRCK beta (Homo sapiens) (UniProt Q9Y5S2); conditions: at 0.1 µM
[14] = molecular target: Serine/threonine-protein kinase MRCK beta (Homo sapiens) (UniProt Q9Y5S2); conditions: at 1 µM
[15] = molecular target: Ribosomal protein S6 kinase alpha-5 (Homo sapiens) (UniProt O75582); conditions: at 0.1 µM
[16] = molecular target: Ribosomal protein S6 kinase alpha-5 (Homo sapiens) (UniProt O75582); conditions: at 1 µM
[17] = molecular target: Ribosomal protein S6 kinase alpha-4 (Homo sapiens) (UniProt O75676); conditions: at 0.1 µM
[18] = molecular target: Ribosomal protein S6 kinase alpha-4 (Homo sapiens) (UniProt O75676); conditions: at 1 µM
[19] = molecular target: Ribosomal protein S6 kinase beta-1 (Homo sapiens) (UniProt P23443); conditions: at 0.1 µM
[20] = molecular target: Ribosomal protein S6 kinase beta-1 (Homo sapiens) (UniProt P23443); conditions: at 1 µM

Sequence of Ribosomal protein S6 kinase alpha-5 (Homo sapiens) (O75582 whole entry, looked up): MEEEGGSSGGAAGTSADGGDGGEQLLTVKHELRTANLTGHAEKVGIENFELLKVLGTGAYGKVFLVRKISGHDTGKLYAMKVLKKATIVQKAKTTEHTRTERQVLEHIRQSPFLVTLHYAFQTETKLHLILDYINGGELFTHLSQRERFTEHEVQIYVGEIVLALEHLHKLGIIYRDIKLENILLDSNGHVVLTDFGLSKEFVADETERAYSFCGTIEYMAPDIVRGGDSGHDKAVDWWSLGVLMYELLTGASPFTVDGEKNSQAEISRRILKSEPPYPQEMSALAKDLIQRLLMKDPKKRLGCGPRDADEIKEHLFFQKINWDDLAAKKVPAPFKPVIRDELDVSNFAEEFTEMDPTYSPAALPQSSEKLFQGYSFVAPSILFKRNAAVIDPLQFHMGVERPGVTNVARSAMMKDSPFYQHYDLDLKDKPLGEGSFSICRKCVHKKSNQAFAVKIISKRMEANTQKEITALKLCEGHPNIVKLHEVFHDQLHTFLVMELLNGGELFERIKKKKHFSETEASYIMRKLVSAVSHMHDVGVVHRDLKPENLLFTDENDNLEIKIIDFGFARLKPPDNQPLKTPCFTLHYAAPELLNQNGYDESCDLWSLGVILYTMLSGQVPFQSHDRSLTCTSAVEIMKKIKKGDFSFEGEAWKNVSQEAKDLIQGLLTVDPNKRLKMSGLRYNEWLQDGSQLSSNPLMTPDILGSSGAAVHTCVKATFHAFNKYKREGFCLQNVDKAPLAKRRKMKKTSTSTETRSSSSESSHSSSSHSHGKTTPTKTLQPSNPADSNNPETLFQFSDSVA
Sequence of Ribosomal protein S6 kinase beta-1 (Homo sapiens) (P23443 whole entry, looked up): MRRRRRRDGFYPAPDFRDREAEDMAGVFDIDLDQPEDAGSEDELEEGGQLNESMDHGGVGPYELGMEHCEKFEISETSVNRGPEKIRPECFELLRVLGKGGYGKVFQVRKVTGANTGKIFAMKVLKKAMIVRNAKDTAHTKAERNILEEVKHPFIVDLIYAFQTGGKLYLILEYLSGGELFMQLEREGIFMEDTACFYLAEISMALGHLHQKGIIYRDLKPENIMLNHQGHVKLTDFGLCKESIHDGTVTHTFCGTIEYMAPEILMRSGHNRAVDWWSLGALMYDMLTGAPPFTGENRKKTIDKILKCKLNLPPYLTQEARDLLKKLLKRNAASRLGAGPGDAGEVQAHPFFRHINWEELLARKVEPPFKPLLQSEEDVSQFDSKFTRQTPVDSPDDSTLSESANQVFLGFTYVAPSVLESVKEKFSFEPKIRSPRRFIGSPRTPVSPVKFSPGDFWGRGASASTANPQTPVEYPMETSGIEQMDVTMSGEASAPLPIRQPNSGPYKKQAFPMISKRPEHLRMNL
Sequence of Serine/threonine-protein kinase MRCK beta (Homo sapiens) (Q9Y5S2 whole entry): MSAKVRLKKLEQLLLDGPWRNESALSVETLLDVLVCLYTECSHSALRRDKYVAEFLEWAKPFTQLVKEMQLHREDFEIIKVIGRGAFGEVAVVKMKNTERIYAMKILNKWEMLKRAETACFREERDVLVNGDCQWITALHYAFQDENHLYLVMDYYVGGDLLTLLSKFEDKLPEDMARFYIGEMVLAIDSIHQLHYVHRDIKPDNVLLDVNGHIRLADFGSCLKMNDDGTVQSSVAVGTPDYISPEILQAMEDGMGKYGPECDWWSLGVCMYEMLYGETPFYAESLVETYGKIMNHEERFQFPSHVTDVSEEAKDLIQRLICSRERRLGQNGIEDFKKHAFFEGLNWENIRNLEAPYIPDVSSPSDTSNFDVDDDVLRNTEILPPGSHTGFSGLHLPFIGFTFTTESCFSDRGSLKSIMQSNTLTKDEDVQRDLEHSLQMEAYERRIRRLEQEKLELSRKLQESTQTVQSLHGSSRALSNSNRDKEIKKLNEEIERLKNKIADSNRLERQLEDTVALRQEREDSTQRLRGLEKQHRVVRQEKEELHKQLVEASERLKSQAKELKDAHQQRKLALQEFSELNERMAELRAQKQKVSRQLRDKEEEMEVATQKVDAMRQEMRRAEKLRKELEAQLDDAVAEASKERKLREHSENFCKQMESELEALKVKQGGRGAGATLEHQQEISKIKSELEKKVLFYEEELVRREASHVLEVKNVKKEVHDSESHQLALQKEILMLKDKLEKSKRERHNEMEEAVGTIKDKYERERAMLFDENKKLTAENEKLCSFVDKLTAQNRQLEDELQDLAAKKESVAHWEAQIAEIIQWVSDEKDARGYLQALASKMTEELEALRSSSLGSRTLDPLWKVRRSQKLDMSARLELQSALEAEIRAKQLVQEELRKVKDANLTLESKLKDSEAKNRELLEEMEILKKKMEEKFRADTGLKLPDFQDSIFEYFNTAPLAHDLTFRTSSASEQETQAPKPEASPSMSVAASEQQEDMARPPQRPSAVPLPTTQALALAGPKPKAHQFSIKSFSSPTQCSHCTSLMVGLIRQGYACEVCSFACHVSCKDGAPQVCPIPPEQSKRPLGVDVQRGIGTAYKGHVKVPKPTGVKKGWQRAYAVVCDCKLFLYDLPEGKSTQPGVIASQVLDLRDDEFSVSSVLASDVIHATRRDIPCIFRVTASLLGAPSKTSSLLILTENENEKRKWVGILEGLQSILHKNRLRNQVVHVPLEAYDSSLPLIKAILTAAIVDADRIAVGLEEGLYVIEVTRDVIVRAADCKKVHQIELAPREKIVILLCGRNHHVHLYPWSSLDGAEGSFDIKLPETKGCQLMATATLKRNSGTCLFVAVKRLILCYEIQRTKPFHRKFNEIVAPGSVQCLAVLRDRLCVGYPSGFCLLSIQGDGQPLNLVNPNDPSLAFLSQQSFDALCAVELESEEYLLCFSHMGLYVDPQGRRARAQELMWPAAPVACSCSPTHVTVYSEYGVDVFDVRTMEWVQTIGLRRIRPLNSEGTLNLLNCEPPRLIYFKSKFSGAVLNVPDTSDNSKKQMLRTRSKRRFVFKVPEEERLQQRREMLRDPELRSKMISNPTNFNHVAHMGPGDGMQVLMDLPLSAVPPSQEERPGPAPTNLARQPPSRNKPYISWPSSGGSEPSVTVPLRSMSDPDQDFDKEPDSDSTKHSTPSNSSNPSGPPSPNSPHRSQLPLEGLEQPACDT
Sequence of Serine/threonine-protein kinase MRCK alpha (Homo sapiens) (Q5VT25 whole entry): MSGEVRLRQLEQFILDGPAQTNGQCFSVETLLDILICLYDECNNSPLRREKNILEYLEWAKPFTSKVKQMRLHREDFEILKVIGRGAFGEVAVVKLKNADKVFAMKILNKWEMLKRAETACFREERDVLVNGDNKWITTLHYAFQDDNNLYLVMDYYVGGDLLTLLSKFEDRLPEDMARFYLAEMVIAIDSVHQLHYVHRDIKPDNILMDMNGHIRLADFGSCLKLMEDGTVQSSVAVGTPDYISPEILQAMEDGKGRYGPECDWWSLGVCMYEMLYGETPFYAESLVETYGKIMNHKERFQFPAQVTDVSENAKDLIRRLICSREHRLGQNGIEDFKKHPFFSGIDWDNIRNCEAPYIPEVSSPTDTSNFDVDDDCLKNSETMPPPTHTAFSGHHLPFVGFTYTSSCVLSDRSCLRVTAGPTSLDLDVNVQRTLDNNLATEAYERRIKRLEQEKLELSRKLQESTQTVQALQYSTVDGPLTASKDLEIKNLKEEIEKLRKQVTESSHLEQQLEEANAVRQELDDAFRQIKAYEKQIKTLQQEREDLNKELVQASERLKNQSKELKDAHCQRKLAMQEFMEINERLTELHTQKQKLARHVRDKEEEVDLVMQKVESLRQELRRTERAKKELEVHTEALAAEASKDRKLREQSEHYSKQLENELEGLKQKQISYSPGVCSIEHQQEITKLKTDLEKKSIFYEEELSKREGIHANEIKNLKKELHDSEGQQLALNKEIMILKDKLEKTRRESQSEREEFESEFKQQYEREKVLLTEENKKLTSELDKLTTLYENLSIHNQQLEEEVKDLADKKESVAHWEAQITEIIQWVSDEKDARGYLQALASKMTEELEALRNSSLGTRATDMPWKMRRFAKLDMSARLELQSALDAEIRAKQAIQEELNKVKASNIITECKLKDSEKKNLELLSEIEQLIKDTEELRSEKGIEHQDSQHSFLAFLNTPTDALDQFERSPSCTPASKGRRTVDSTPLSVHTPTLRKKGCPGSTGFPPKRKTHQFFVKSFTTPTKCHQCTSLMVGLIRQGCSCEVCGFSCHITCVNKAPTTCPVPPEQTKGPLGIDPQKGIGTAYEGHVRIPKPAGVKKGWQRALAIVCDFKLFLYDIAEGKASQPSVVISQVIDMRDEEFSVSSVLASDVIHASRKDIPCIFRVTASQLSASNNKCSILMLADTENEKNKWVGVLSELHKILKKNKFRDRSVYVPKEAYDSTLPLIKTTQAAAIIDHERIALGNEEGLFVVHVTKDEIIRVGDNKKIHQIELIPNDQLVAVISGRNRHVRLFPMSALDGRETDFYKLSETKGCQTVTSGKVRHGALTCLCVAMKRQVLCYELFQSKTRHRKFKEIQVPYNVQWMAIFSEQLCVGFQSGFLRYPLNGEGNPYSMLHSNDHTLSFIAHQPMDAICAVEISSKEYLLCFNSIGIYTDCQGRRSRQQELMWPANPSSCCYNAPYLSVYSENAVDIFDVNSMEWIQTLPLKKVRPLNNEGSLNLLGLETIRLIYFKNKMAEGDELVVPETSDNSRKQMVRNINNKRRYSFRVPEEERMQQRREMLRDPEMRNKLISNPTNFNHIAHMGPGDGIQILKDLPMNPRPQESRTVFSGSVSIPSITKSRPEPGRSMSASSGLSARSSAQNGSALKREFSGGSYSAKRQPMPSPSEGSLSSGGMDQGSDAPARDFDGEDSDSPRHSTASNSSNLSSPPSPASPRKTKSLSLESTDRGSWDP

Compound	inhibition [1] [%]	inhibition [2] [%]	inhibition [3] [%]	inhibition [4] [%]	inhibition [5] [%]	inhibition [6] [%]	inhibition [7] [%]	inhibition [8] [%]	inhibition [9] [%]	inhibition [10] [%]	inhibition [11] [%]	inhibition [12] [%]	inhibition [13] [%]	inhibition [14] [%]	inhibition [15] [%]	inhibition [16] [%]	inhibition [17] [%]	inhibition [18] [%]	inhibition [19] [%]	inhibition [20] [%]
CCS(=O)(=O)c1ccc(OC)c(Nc2ncc(-c3ccccc3Cl)o2)c1	0.85	0.46	0.22	0.16	0.76	0.93	2.4	-0.11	-1.21	-6.79	-0.23	1.6	-0.41	0.3	0.87	3.53	0.38	1.77	0.04	2.73
COc1ccc2cc(-c3c(-c4ccncc4)nc(-c4ccc(S(C)(=O)=O)cc4C)n3C)ccc2c1	1.8	1.99	2.93	2.26	2.8	4.98	5.87	8.14	4.36	8.69	0.29	1.6	2.15	1.98	3.82	5.44	7.21	9.9	1.75	3.34
Cc1nnc(-c2ccc(C)c(-c3ccc(C(=O)NCc4ccc(Cl)cc4)cc3)c2)o1	-1.66	-2.4	0.03	-2.39	0.07	-0.93	5.17	5.38	4.29	9.45	0.16	1.24	0.69	-0.22	1.45	1.55	3.07	3.61	1.21	2.04
Fc1ccc(-c2ncn(CCCN3CCOCC3)c2-c2ccncc2)cc1	0.28	-0.27	0.74	0.26	-0.68	1.2	-3.25	-1.04	-1.98	3.1	1.19	1.33	0.96	2.08	0.01	-0.79	0.3	0.33	0.29	-0.43
NC(=O)Cc1ccccc1Oc1nccc(-c2c(-c3ccc(F)cc3)ncn2C2CCNCC2)n1	0.16	0.12	1.23	0.29	0.15	1.21	-1.33	-0.72	1	1.09	0.16	-0.52	-0.05	1.05	2.22	1.53	-1.39	1.64	0.73	1.27
O=C(Nc1n[nH]c2nc(-c3ccco3)ccc12)C1CC1	-0.33	0.8	0.45	0.89	0.35	0.8	1.97	-2.2	-1.29	-7.98	-0.04	-0.15	0.63	3.54	6.97	8.4	1.68	3.29	1.44	2.43
Fc1ccc(-c2ncn(C3CCNCC3)c2-c2ccnc(Oc3ccc4c(c3)OCO4)n2)cc1	2.04	1.04	0.93	2.21	0.23	3.88	0.51	2.27	9.41	2.9	-2.57	9.23	0.96	2.94	-2.64	-3.44	3.63	4.53	2.58	5.14
O=C(Nc1ccc(Oc2ccc3[nH]c(NC(=O)c4ccccc4)nc3c2)cc1)Nc1cc(C(F)(F)F)ccc1F	-0.2	1.04	1.71	1.18	1.05	1.51	2.58	4.7	0.51	-2.78	-0.69	1	-0.31	-0.22	4.16	5.67	2.16	3.01	5.73	36.4
COc1cc(N2CCN(C(C)C)CC2)ccc1Nc1nc(Nc2ccc(F)cc2C(=O)NC[C@@H](O)CO)c2cc[nH]c2n1	-3.58	-2.63	0.2	-1.3	-2.3	-1.37	9.59	13	5.2	13.3	-0.84	3.26	-0.21	-1.04	2.19	2.99	3.14	4.18	1.29	2.5
CN(C)CCOc1ccc(-c2cc(-c3ccc4c(c3)CCC4=NO)c(-c3ccncc3)o2)cc1	-0.58	-0.16	-0.71	-0.42	-0.65	5.79	-3.48	-0.1	2.18	-5.7	-0.43	-0.33	-0.99	-2.76	-1.98	-2.88	0.1	-2.21	-1.83	-2.77
COc1cc2ncn(-c3cc(OCc4cccs4)c(C(N)=O)s3)c2cc1OC	-2.85	-1.83	-1.63	-2.73	-3.06	-3.04	4.35	17.9	5.59	13	2.82	7.52	1.67	1.38	2.22	5.4	4.25	8	1.35	3.91
CN1CCN(CCCNc2nc3ccc(Oc4ccc(NC(=O)Nc5cc(C(F)(F)F)ccc5F)cc4)cc3[nH]2)CC1	-3.71	-3.59	-3.19	-0.85	-3.05	-2.98	0.32	-5.54	1.12	-3.95	1.76	-0.74	2.45	2.84	1.13	-0.08	1.93	2.99	1.14	4.19
CS(=O)(=O)CCNCc1cc(-c2cc3c(Nc4ccc(OCc5cccc(F)c5)c(Cl)c4)ncnc3s2)cs1	0.79	0.35	0.7	1.93	1.15	3.27	6.28	6.32	8.59	4.24	2.36	5.45	-0.63	2.8	2.17	1.79	3.41	4.94	2.17	4.75
Nc1nccc(-c2c(-c3ccc(F)cc3)ncn2C2CCC(O)CC2)n1 (stereo not given)	-1.5	-1.14	-2.08	-1.44	-1.82	0.5	1.78	-1.92	-3.24	-1.89	-0.25	-0.81	0.88	0.56	-1.03	-0.24	-1.62	-0.73	-1.59	-1.84
NC(=O)c1cc(-c2ccncc2)cc(-c2ccccc2)c1N	0.73	0.01	1.93	2.56	0.25	3.46	3.52	3.56	5.22	9.17	0.84	-0.04	1.07	2.4	-1.53	0.93	2.32	3.43	3.54	2.1
CCc1cccc(CC)c1/C=C/c1cncc(C(=O)NC)c1	0.7	0.8	2.06	1.3	2.25	1.32	-2.11	-0.96	1.2	-8.54	0.02	0.07	0.83	1.46	3.05	2.79	0.51	2.52	1.3	0.41
Clc1ccc(CNc2nccc(-c3cnn4ncccc34)n2)cc1	0.58	0.44	0.17	-0.27	2.1	1.14	5.42	1.78	1.36	-5.11	0	2.46	-1.16	0.3	6.95	7.87	1.14	1.71	1.82	2.04
COc1ccc(-c2ccc3c(NC(=O)C4CC4)n[nH]c3n2)cc1	-0.03	0.55	0.33	0.37	3.49	0.37	5.32	9.55	2.9	10.4	0.51	3.19	-0.1	0.25	1.32	2.82	2.27	2.9	0.22	0.21
COc1cc2ncn(-c3cc(OCc4ccccc4C(F)(F)F)c(C(C)=O)s3)c2cc1OC	0.53	1.82	0.85	1.16	0.29	1.31	-0.96	0.01	4.7	1.62	-2.12	1.84	0.33	0.86	1.02	-0.03	1.45	3.01	0.79	0.12
NC(=O)c1cc(-c2ccc(F)cc2)cc(-c2ccncc2)c1N	0.92	1.2	1.95	2.01	2.01	4.31	5.99	6.88	2.49	11.1	-1.04	-1.25	-1.54	-2.26	2.2	1.39	2.03	2.52	1.5	2.24
COC(=O)Nc1nc2ccc(Sc3ccc(NC(=O)Nc4cc(C(F)(F)F)ccc4F)cc3)cc2[nH]1	0.65	0.76	-0.16	-0.51	0.73	0.99	2.62	-0.1	-0.34	-6.83	0.78	0.4	-0.23	-1	1.97	2.08	0.7	0.37	78.2	7.6
Cc1ccc(C(=O)NC2CCC2)cc1-c1ccc(C(=O)NCC2CC2)cc1	0.45	-0.14	1.03	1.6	2.92	2.79	1.01	1.27	2.9	3.16	0.19	0.56	0.73	0.97	2.7	2.99	1.75	3.11	1.12	0.01
CS(=O)(=O)CCNCc1ccc(-c2ccc3ncnc(Nc4ccc(OCc5ccccc5)c(Br)c4)c3c2)o1	-2.58	-2.2	-3.3	-3.04	-3.44	-0.54	-2.27	2.12	10.1	0.45	-6.6	-3.23	-0.18	-0.76	1.16	-1.75	2.02	0.82	0.95	0.5
CCc1ccc(Oc2nccc(-c3c(-c4ccc(F)cc4)ncn3C3CCNCC3)n2)cc1	2.02	3.72	2.05	3.62	2.08	11.5	3.46	4.51	6.57	7.25	10	12	0.41	4.65	2.63	4.23	3.19	5.69	1.57	5.93
NCc1ccc(-n2c(-c3nonc3N)nc3cnccc32)cc1	3.84	15.8	3.5	15.1	1.72	20.5	5.51	7.31	9.11	15.5	43.4	90.6	59.8	83.5	54.7	78.7	20.1	63.3	21.3	69.9
C/C(Nc1ccc(S(N)(=O)=O)cc1)=C1/C(=O)Nc2ccccc21	-0.64	-1.45	-3.63	-0.17	-2.53	-0.18	-0.76	9.44	-7.29	2.76	-0.23	0.16	0.47	3.4	0	8.47	1.38	17.7	-1.96	2.17
c1ccc(-c2n[nH]cc2-c2ccnc(-c3ccc(OCCN4CCOCC4)cc3)c2)nc1	-0.28	0.23	-0.23	-0.3	-0.26	0.6	-5.07	-7.11	1.66	-0.22	6.85	-2.76	7.67	5.68	3.06	1.22	3.23	3.34	2.04	1.17
